Assay [1] deals with Lysosomal acid glucosylceramidase (Homo sapiens) (UniProt P04062). Description: Glucocerebrosidase-p2 (AID 348; in the data active = potency below about 10 µM; also: potency is read from the fitted curve at half-maximal effect). The conditions noted are these: purified GBA, blue fluorogenic substrate, 40 min. In short, it runs like this:
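Compounds titrated from 0.6 nM upwards against 0.2 nM enzyme in pH 5.9 citric acid/KH2PO4, taurocholate, tween-20; blue fluorogenic substrate 80 uM, 40 min room temperature, stopped and read Ex 365/Em 440 for AC50.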

Assay [2] addresses Cytochrome P450 1A2 (Homo sapiens) (UniProt P05177). Description: p450-cyp1a2 (AID 410; calls by dose curve; also: potency is read from the fitted curve at half-maximal effect). Particulars: recombinant CYP1A2, luciferin-ME demethylation, luminescence; series mostly up to 57 µM. In short, it runs like this: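 20nM CYP1A2 with 100uM Luciferin-ME (at Km) in 100mM KPO4; compound preincubated 10 min, NADPH regeneration added, 60 min at room temperature. Luciferin quantified by luminescence after detection reagent; normalized to 57 uM furafylline.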

Assay [3] is described as follows: Stat Signaling Pathway (AID 446; active = well fitted curve in either direction with a large enough effect, not every such curve was filed as active;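 also: ME-180 cervical cancer cells given 40 pM IL-6 alongside compound; SIE-controlled beta-lactamase reporter measured as 460/530 nm FRET emission ratio; % is scaled to controls: 0 for no effect and ±100 for the full control effect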). The conditions noted are these: ME-180 SIE beta-lactamase reporter, IL-6 stimulated, 5 h; at 7.69 µM (top of the series) unless noted. In short, it runs like this: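 ME-180 cells carrying a SIE-driven beta-lactamase reporter are stimulated with 40 pM IL-6 for 5 h at 37C in the presence of compound. The 460/530 nm FRET substrate ratio is read after 2.5 h at RT. Data are normalised to 300 pM IL-6 and to 125 nM JAK inhibitor controls.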

Assay [4] concerns the target Glucocorticoid receptor (Homo sapiens) (UniProt P04150). Description: GR-EFC Redistribution (AID 451; calls by dose curve; also: potency is read from the fitted curve at half-maximal effect). Particulars: CHO-K1 GR-EFC translocation, beta-gal luminescence, 2 h. The gist of the method:
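CHO-K1 cells expressing nuclear EA and GR-ED fragments of b-gal; compounds titrated up to 46 uM final, 2 h at 37 C. GR nuclear translocation read as complemented b-gal luminescence after 1 h RT detection.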

For assay [5], the target named is Mitogen-activated protein kinase 10 (Mus musculus) (UniProt Q61831). Description: JNK3 AlphaScreen Assay (AID 530; active = well fitted curve in either direction with a large enough effect, not every such curve was filed as active;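 also: kinase came from lysate of stimulated human HepG2 cells; signal reports phosphorylation of biotinylated GST-cJun 1-79 at Ser73 with 10 µM ATP; % is scaled to controls: 0 for no effect and ±100 for the full control effect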). Particulars: JNK3 lysate, c-Jun phosphorylation; series mostly up to 57.1 µM. The gist of the method: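 Pre-activated (IL-1β/TNFα) JNK3 in HepG2 lysates phosphorylates biotin-GST-cJun(1-79), 10 uM ATP; anti-phospho-cJun(Ser73) AlphaScreen read at room temperature, pH 7.6 Tris buffer. Compounds pre-incubated 15 min as titrations.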

For assay [6], the target named is 3',5'-cyclic-AMP phosphodiesterase 4B (Homo sapiens) (UniProt Q07343). Description: qHTS Assay for Inhibitors of PDE-IV (AID 607; active = well fitted activation curve with a large enough effect in the main read-out, with a control signal flat, not every such curve was filed as active; also: % of control where 0% means no effect). Particulars: HEK293 ACTOne CNG channel cells, membrane potential fluorescence; series mostly up to 22.9 µM. In short, it runs like this:
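HEK293 ACTOne cells with CNG channel (1000/well), endogenous PDE4; membrane potential dye, compounds up to 22.9 uM final. Fluorescence Ex 535/Em 590; RO 20-1724 (100 uM final) as reference.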

Assay [7] concerns the target Cytochrome P450 3A4 (Homo sapiens) (UniProt P08684). As to the kind of experiment: qHTS Assay for Activators of Cytochrome P450 3A4 (AID 885). Also: nearly all actives have a fitted effect of over 65% in size. The conditions noted are these: recombinant CYP3A4, Luciferin-PPXE luminescence, 60 min; series mostly up to 57.1 µM. In short, it runs like this: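 Human CYP3A4 (20 nM) with Luciferin-PPXE at 25 uM (its KM) in 200 mM KPO4; 10 min compound preincubation, then NADPH regeneration and 60 min reaction at RT. Luciferin read by luminescence; normalized to 57 uM ketoconazole full inhibition.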
(qHTS replaces the single test concentration by a dilution series.)

A short description of assay [8]: qHTS Assay for Lipid Storage Modulators (AID 1519; calls by dose curve). The conditions noted are these: Drosophila S3 cells, BODIPY lipid droplet/cell ratio, laser cytometry, cells loaded with oleic acid; for activity change, negative = inhibition: at 57.5 µM (top of the series). The gist of the method:
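Cells seeded at 5,000 per well were treated with compounds over a concentration series and loaded with oleic acid (400 uM, as added). Lipid droplet fluorescence (488 nm excitation, 500-530 nm channel) was read by laser-scanning cytometry and normalized to 20 uM Triacsin C.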

A short description of assay [9]: Primary qHTS for small molecule stabilizers of the endoplasmic reticulum resident proteome: Secreted ER Calcium Modulated Protein (SERCaMP) assay (AID 1508630). Also: % is scaled to controls: 0 for no effect and ±100 for the full control effect. Particulars: SH-SY5Y GLuc-SERCaMP (Gaussia luciferase released on ER calcium loss) secretion, thapsigargin, luminescence; series mostly up to 38.4 µM. The gist of the method: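 GLuc-SERCaMP-expressing SH-SY5Y cells, pretreated 16 h with compound, are challenged with thapsigargin to empty ER calcium stores; after 4 h, coelenterazine is added directly to the medium and luminescence is imaged.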

A short description of assay [10]: AP1 Signaling Pathway (AID 357; active = well fitted curve in either direction with a large enough effect, not every such curve was filed as active;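 also: ME-180 reporter cells stimulated with EGF at its EC50 level; % is scaled to controls: 0 for no effect and ±100 for the full control effect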). The conditions noted are these: ME-180 AP-1-bla reporter, EGF-induced, beta-lactamase ratio, 5 h; at 7.69 µM (top of the series) unless noted. The gist of the method:
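Modulation of EGF-driven AP-1 transcription was assessed with a beta-lactamase reporter in ME-180 cells. Compound and EC50 EGF were co-incubated 5 hours at 37 °C before 2.5-hour CCF4 loading at room temperature and dual-emission reading.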

Assay [11] in a line: NFAT Signaling Pathway (AID 444; active = well fitted curve in either direction with a large enough effect, not every such curve was filed as active). The conditions noted are these: Jurkat NFAT-bla M1, carbachol, beta-lactamase ratio, 5 h; at 7.69 µM (top of the series) unless noted. The gist of the method:
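Jurkat cells with NFAT-driven β-lactamase reporter and co-expressed M1 receptor, stimulated with carbachol (final 1 uM, ~EC50), compound titration, 5 h at 37 °C. CCF4 loaded 1 h at RT; 460/530 nm ratio gave %activity and AC50.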

For assay [12], the target named is Glucocorticoid receptor (Homo sapiens) (UniProt P04150). As to the kind of experiment: GR-GFP Redistribution (AID 450;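 active = compounds whose dose series gives a full or clear partial fitted curve of increased nuclear translocation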; also: potency is read from the fitted curve at half-maximal effect). Particulars: U2OS GR-GFP nuclear translocation, laser cytometry, 2 h.
A short description of assay [13]: Confirmation and Secondary Assay for Modulators of Hemoglobin Beta Chain Splicing at IVS2 654 locus (AID 910).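 Also: HeLa cells stably carrying EGFP split by mutant beta-globin IVS2-654 intron; % of control where 0% means no effect.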 The conditions noted are these: HeLa EGFP-654 splicing reporter, GFP fluorescence, 48 h; series mostly up to 38.3 µM. The gist of the method: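 HeLa cells stably expressing EGFP interrupted by β-globin IVS2-654 intron, seeded overnight in Opti-MEM/2% FCS, then treated 2 days at 37 °C. Restored splicing read as total peak GFP intensity per well by laser scanning cytometry (488 nm excitation, 500–520 nm emission); 500 nM antisense PNA as control.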

Assay [14] can be described thus: Confirmation and Secondary Assay for Modulators of Hemoglobin Beta Chain Splicing at IVS2 705 locus (AID 930).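 Also: HeLa cells stably expressing the EGFP-705 splicing reporter; % of control where 0% means no effect.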 Particulars: HeLa EGFP-705 splicing reporter, GFP fluorescence, 48 h; series mostly up to 38.3 µM. In short, it runs like this: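 Splice-correction reporter: EGFP cDNA split by beta-globin intron 2 bearing the 705 mutation, stably in HeLa. Compound incubation 2 days, 37C; fluorescent objects 5-250 µm summed per well.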

The target of assay [15] is Ubiquitin carboxyl-terminal hydrolase 1 (Homo sapiens) (UniProt O94782). As to the kind of experiment: Inhibitors of USP1/UAF1: Pilot qHTS (AID 504865).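 Also: rhodamine fluorescence freed from ubiquitin-rhodamine substrate followed over time; top concentration of the series differs between compounds; % is scaled to controls: 0 for no effect and ±100 for the full control effect; nearly all actives have a fitted effect of over 35% in size.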 Particulars: purified USP1/UAF1, Ub-rhodamine cleavage fluorescence; series mostly up to 54.9 µM. The gist of the method:
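1nM USP1/UAF1 + cpd, 15 min RT; start w/ Ub-Rho 150nM final; kinetic FL 480/540 nm, 6 reads q60 s. Buffer 50mM HEPES pH 7.8, 0.5mM EDTA, 1mM TCEP, 0.01% Tween-20, 0.1 mg/ml BSA.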

Assay [16] is described as follows: qHTS Assay for Identification of Small Molecule Agonists for Hypoxia Response Element Signaling Pathway (AID 914; active = well fitted activation curve with a large enough effect in the signal ratio, with a control signal flat, not every such curve was filed as active; the % refers to the signal ratio; also: potency is read from the fitted curve at half-maximal effect). The conditions noted are these: ME-180 (cervical carcinoma) HRE-bla reporter, beta-lactamase ratio, CoCl2, 17 h; activation: stronger effect = higher value. In short, it runs like this:
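Cells were plated overnight, pin-dosed with compound in a titration series, co-stimulated with EC50 CoCl2 and incubated 17 hours at 37 degrees Celsius. CCF4 substrate was then loaded, and AC50 values came from the 460nm/530nm ratio.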

Setting [17] is: measured here: cell count channel max response.
[18] abbreviates: measured here: lipid channel max response.

Records with an inconclusive call do not appear. The source made the active and inactive calls. Unless noted, calls follow the shape of the dose curve; as a rule, active = well fitted curve in the direction sought with a large enough effect; inconclusive = small, poorly fitted or top-dose-only effect, or another doubt; inactive = no such curve, though single readings can be large; an effect the other way counts as inactive or inconclusive.

Sequence of Cytochrome P450 1A2 (Homo sapiens) (P05177 whole entry, looked up): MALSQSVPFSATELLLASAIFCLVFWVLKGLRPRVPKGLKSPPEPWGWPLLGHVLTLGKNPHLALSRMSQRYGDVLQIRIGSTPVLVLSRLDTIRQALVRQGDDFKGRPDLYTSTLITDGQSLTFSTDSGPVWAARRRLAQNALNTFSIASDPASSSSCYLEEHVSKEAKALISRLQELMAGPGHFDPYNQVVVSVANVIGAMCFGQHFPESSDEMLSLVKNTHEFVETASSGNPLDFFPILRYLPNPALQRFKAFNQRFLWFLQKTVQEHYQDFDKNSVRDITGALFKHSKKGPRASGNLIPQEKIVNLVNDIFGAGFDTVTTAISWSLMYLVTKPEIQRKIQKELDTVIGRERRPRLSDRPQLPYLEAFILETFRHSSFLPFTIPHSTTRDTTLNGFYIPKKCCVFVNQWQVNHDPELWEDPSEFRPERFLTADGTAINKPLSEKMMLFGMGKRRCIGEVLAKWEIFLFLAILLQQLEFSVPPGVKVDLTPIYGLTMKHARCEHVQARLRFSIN
Sequence of Lysosomal acid glucosylceramidase (Homo sapiens) (P04062 whole entry, looked up): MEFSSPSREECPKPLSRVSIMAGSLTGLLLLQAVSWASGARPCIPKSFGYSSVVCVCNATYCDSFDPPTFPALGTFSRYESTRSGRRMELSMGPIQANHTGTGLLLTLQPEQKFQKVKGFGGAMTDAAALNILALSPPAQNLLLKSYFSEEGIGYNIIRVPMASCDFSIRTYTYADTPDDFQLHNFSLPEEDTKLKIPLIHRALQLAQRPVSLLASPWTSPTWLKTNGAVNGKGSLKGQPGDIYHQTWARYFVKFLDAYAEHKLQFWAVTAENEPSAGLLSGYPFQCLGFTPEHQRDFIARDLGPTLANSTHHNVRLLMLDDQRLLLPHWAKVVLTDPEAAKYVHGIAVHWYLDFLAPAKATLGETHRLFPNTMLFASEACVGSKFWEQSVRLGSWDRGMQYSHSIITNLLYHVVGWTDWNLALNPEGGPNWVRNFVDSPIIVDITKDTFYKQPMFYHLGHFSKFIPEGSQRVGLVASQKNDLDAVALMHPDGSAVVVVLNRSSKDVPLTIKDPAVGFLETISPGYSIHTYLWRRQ
Sequence of Glucocorticoid receptor (Homo sapiens) (P04150 whole entry, looked up, the tested form may be a part): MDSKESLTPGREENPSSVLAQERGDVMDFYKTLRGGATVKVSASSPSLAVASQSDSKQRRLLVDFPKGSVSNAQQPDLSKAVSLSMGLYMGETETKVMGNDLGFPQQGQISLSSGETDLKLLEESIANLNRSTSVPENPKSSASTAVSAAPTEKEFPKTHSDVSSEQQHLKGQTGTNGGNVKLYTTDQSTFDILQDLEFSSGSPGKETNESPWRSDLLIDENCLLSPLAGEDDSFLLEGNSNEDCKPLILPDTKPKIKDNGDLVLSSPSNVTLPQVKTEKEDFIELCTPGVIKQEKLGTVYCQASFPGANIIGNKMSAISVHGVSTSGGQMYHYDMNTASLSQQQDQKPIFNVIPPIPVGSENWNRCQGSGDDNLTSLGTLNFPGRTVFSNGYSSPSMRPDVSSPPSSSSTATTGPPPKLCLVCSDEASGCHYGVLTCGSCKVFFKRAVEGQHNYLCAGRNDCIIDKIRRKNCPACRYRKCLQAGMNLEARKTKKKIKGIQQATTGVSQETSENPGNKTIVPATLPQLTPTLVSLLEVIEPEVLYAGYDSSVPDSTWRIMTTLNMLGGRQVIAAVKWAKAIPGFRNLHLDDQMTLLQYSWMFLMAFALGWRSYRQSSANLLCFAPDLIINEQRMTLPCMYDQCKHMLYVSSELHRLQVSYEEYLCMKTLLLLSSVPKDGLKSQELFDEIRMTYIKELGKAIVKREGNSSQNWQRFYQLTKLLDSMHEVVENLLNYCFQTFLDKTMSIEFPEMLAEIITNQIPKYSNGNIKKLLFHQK
Sequence of Cytochrome P450 3A4 (Homo sapiens) (P08684 whole entry, looked up): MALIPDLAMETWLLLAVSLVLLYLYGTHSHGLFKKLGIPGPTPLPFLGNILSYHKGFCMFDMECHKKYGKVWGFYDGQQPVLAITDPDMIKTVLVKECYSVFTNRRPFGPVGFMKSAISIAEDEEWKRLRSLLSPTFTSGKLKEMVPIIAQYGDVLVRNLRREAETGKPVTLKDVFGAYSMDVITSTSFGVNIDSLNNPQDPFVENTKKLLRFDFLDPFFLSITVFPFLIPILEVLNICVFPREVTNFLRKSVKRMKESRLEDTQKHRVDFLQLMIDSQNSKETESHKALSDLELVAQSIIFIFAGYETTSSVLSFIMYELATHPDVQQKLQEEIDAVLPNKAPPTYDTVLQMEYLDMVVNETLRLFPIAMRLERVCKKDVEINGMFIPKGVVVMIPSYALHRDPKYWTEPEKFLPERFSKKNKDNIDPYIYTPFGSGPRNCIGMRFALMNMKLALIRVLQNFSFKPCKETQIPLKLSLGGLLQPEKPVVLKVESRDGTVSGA
Sequence of Ubiquitin carboxyl-terminal hydrolase 1 (Homo sapiens) (O94782 whole entry, looked up): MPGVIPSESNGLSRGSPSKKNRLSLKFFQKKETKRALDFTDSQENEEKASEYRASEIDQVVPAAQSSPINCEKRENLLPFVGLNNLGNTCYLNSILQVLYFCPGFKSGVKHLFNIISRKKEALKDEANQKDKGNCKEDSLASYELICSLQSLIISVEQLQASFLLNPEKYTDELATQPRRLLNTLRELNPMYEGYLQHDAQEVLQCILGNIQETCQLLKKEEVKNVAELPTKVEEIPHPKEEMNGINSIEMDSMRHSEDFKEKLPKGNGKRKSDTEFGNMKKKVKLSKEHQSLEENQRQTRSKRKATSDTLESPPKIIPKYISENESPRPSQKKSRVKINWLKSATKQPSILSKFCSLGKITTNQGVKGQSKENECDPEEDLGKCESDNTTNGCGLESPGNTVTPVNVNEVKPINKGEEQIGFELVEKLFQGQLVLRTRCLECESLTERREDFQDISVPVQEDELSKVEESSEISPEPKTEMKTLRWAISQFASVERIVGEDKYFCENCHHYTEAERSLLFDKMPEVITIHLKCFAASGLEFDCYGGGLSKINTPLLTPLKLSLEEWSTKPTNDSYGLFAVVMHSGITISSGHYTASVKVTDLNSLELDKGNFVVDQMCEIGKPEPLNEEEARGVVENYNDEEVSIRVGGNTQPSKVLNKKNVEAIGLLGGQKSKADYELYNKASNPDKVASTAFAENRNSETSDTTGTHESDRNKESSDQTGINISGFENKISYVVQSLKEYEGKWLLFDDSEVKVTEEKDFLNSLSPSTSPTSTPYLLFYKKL
Sequence of 3',5'-cyclic-AMP phosphodiesterase 4B (Homo sapiens) (Q07343 whole entry, looked up): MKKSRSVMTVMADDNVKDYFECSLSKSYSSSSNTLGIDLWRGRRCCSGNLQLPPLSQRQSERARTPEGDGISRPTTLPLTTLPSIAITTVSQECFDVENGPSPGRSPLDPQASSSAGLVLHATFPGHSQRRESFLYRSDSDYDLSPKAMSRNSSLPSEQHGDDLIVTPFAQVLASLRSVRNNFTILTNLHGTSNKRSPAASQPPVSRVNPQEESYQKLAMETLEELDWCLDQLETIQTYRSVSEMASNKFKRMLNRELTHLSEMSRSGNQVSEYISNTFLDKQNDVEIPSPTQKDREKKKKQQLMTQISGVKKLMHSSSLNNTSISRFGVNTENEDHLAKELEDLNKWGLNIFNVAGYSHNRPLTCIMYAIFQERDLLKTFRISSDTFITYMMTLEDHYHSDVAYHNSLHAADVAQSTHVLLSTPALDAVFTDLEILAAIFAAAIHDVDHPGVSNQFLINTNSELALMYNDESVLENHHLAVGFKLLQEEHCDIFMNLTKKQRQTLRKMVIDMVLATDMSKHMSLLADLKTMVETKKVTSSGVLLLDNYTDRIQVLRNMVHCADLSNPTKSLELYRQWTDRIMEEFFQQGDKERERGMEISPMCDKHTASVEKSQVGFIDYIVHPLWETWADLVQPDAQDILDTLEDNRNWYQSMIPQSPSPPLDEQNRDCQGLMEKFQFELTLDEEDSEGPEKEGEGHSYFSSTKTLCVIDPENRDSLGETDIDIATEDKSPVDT

Consider `Cn1cccc1C(=O)N1CCC2(CCCN(C(c3ccccc3)c3ccccc3)C2)CC1`, for which the Potency in assay [1] is > 11.4 µM (inactive); in assay [2], 12.6 µM (active); in assay [4] it was > 46 µM (inactive). Further, in assay [3], the activity, negative = inhibition is 6.33% (inactive). For the same molecule, the Potency entry in [5], in [6] and in assay [7] was “inactive” in each case. In addition, the activity change, negative = inhibition in assay [8] is 4.95% (inactive). For the same molecule, the max response in assay [8] (setting [17]) was 6.53%; in assay [8] (setting [18]), 18.7%. The result in [9] was inactive.
On to `O=C(c1ccncc1)N1CCC2(CC1)CN(c1ccccn1)C2`, for which the values for the Potency in assay [1] and in [4] were > 11.4 µM (inactive) and > 46 µM (inactive), respectively. Further, the activity change, negative = inhibition in assay [10] was 24.8% (inactive); in [8], 3.6% (inactive). Besides, the Potency entry in [5] and in assay [6] was “inactive” each time. Moreover, the results for the max response in assay [8] (setting [17]) and in assay [8] (setting [18]) were 0.68% and 6.79%, respectively. The result in assay [9] was inactive.
In the case of `CN(C)Cc1ccccc1-c1ccc2ncnc(N3CCOCC3)c2c1`, the Potency in assay [1] was > 11.4 µM (inactive); in [2], 15.8 µM (active); in assay [12] it was > 46 µM (inactive); in assay [4], > 46 µM (inactive). Also, the activity change, negative = inhibition in assay [11] is 2.99% (inactive); in assay [8], 9.22% (inactive). The activity, negative = inhibition in assay [3] is 12.4% (inactive). For the same molecule, the Potency result in assay [5], in assay [7], in assay [13] and in assay [15] was “inactive” each time. In addition, the call in assay [14] and in assay [9] was inactive. Also, the values for the max response in [8] (setting [17]) and in [8] (setting [18]) were 6.66% and 17.3%, respectively.
Regarding `CN(C)C(=O)c1ccc(-c2nc(NCc3cccs3)c3ccccc3n2)cc1`, the Potency in assay [1] was > 11.4 µM (inactive); in [2], 12.6 µM (active); in [12], > 46 µM (inactive); in [4] it was > 46 µM (inactive). Also, the activity change, negative = inhibition in assay [11] is 28.9% (inactive); in assay [8], 12.5% (inactive). The activity, negative = inhibition in [3] is -25% (inactive). The Potency entry in assay [5], in [7] and in [13] was “inactive” in each case. For the same molecule, the results for the max response in [8] (setting [17]) and in assay [8] (setting [18]) were 0.768% and 15.6%, respectively. Besides, in assay [9], the result was inactive.
On to `CCNc1ncc2ncc(=O)n(C[C@H]3CCCO3)c2n1`, for which the Potency was > 11.4 µM (inactive) in [1], 10 µM (active) in [2], > 9.22 µM (inactive) in assay [12] and > 46 µM (inactive) in assay [4]. The activity change, negative = inhibition was -20% (inactive) in assay [11] and 1.57% (inactive) in assay [8]. Further, the Potency result in [5] was “inactive”. Moreover, the max response in assay [8] (setting [17]) is 16.3%; in assay [8] (setting [18]), 17.2%. Besides, the result in assay [9] was inactive.
Turning to `COc1ccc(CNc2nc(-c3ccc(C(=O)N(C)C)cc3)nc3ccccc23)c(OC)c1`, the Potency in assay [1] is > 11.4 µM (inactive); in assay [2] it was 15.8 µM (active); in assay [12], > 46 µM (inactive); in assay [4] it was > 46 µM (inactive). In addition, the Potency entry in assay [5], in assay [7], in assay [13] and in assay [15] was “inactive” in each case. The molecule was classed as inactive in assay [14] and in assay [9]. Besides, the activity change, negative = inhibition in assay [8] is 6.93% (inactive). The max response in [8] (setting [17]) is -11.3%; in assay [8] (setting [18]), 8.44%.
With `COc1ccccc1CNc1ncnc2ccc(-c3c(C)noc3C)cc12`, the Potency in assay [1] is > 11.4 µM (inactive); in assay [2], 7.94 µM (active); in assay [12], > 46 µM (inactive); in assay [4], > 46 µM (inactive); in assay [16], 1.26 µM (active). For the same molecule, the Potency entry in assay [5] and in assay [13] was “inactive” in each case. Also, the molecule was called inactive in assay [14] and in assay [9]. In addition, the activity change, negative = inhibition in assay [8] was -5.34% (inactive). Moreover, the max response in assay [8] (setting [17]) was -3.01%; in assay [8] (setting [18]), -7.6%.
